High-throughput results deposited in PubChem by National Center for Advancing Translational Sciences (NCATS).
Sampled rows, rich in hits. Any-hit rate of the full collection: about 7.1%.
ATXN2 expr inh = inhibitors of ATXN2 expression; HEK-293 ATXN2-luciferase reporter, luminescence, 24 h; Potency, µM (doses to about 57 µM), inactives show top-dose activity change, negative = inhibition, most hits filed as inhibitors; 360,000 tested, 0.72% active; further: potency means the concentration at half of the fitted maximal effect; on the % scale 0 is the no-effect control and ±100 the full control effect; nearly all actives have a fitted effect of over 55% in size
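ATXN2-luciferase reporter cells (luciferase flanked by upstream and downstream ATXN2 gene portions) were treated 24 h at 37 °C with compounds at up to 57 uM. SteadyGlo luminescence gave expression; GF-AFC fluorescence gave viability.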
ATXN viability = viability counter-screen for ATXN expression inhibitors | S2 cells (HEK-293 line with an ATXN2-luciferase reporter) viability, CellTiter-Fluor protease fluorescence, 24 h | Potency, µM (highest dose often 56.7 µM), actives largely listed as cytotoxic | 400,000 tested, 0.49% active; further: potency means the concentration at half of the fitted maximal effect; nearly all actives have a fitted effect of over 40% in size
PINK1 modulator = PINK1 expression modulation. 410,000 tested, 0.2% active. PINK1 immunofluorescence, high-content cytometry, 24 h. Potency, µM (titrated, usually from 76.6 µM), for the others: at the highest dose activation (PINK1 increase), actives largely listed as activators; active means well fitted activation curve with a large enough effect; inconclusive means small, poorly fitted or top-dose-only effect; cell line not stated here; further: potency means the concentration at half of the fitted maximal effect; % of control where 0% means no effect; nearly all actives have a fitted effect of over 65% in size
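Decision-based qHTS: stable cells, 24 h exposure to five compound concentrations, CCCP as control. Fixed cells stained for PINK1 plus nuclear, mitochondrial and cell markers, cytometer read.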
SW480 rerep = inducers of DNA re-replication in SW480 colon cancer cells; SW480 DNA re-replication, Hoechst DNA content imaging, 48 h; Potency, µM (highest dose often 46.1 µM), without a hit: top-dose re-replication activation, most hits filed as activators; 340,000 tested, 1.8% active; further: potency means the concentration at half of the fitted maximal effect; % of control where 0% means no effect; nearly all actives have a fitted effect of over 55% in size
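Image-based read-out: total Hoechst fluorescence of nuclei (405 nm excitation, 500-530 nm emission), with hits raising the fraction of high-intensity nuclei. SW480 colon cells incubated 48 hr with compounds at 37 C.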
MCF10A rerep = induces DNA re-replication in MCF 10a normal breast cells. MCF 10A DNA re-replication, Hoechst nuclear intensity, 48 h. Potency, µM (doses to about 46.1 µM), without a hit: at the top dose activity, positive = re-replication, most hits filed as activators. 350,000 tested, 2.9% active. AID 624296; further: potency means the concentration at half of the fitted maximal effect; % of control where 0% means no effect; nearly all actives have a fitted effect of over 50% in size
IL-1B inflam inh = inhibitors of inflammasome signaling (IL-1 beta secretion). THP-1 LPS/ATP IL-1B secretion, AlphaLISA, 16 h; stronger effect = lower value. activity change, % at 57.5 µM. 360,000 tested, 4.7% active; in the data active means activity change below about -50%; inconclusive means mostly about -30% to -49%; further: on the % scale 0 is the no-effect control and ±100 the full control effect
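THP-1 cells pretreated 1 hr with compounds (up to 57.5 uM final), then stimulated with LPS (250 ng/mL final) plus ATP (1.25 mM final); secreted IL-1B measured by AlphaLISA after 16 hr, decreased signal indicating inhibition.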
* = called active by the depositor; [ ] = dose if it differs, or a comment. Unless noted, the call rests on the fitted dose curve; in most records, active means well fitted curve in the direction sought with a large enough effect; inconclusive means small, poorly fitted or top-dose-only effect, or another doubt; inactive means no such curve, though single readings can be large; an effect the other way counts as inactive or inconclusive.

What do the screens show for `COCC(C)n1c(-c2ccc3c(c2)NC(=O)CO3)csc1=Nc1ccc(OC(F)F)cc1` (centres undefined)?
ATXN2 expr inh: -39%; ATXN viability: inactive; PINK1 modulator: 6%; SW480 rerep: inconclusive; MCF10A rerep: 3.3µM*; IL-1B inflam inh: -26

How did O=C(CSC1=NCCN1)NC(c1ccccc1)c1ccccc1 do in these assays?
ATXN2 expr inh: -24%; PINK1 modulator: 11%; SW480 rerep: inconclusive; MCF10A rerep: inconclusive; IL-1B inflam inh: -105*

Results for N#Cc1nc(NCC(F)F)nc(Nc2cc(F)cc(F)c2)n1 ?
ATXN2 expr inh: 11µM*; ATXN viability: inconclusive; PINK1 modulator: 2%; SW480 rerep: 0%; MCF10A rerep: 4%

Results for Oc1ccc(C=NNC(=S)Nc2cccnc2)nc1 ?
ATXN2 expr inh: inconclusive; ATXN viability: inconclusive; PINK1 modulator: -6%; SW480 rerep: 13µM*; MCF10A rerep: inconclusive; IL-1B inflam inh: 64

What do the screens show for `OCC1(Cc2cccc(F)c2)CCN(Cc2cccc3nccnc23)CC1`?
ATXN2 expr inh: -18%; ATXN viability: inactive; PINK1 modulator: -1%; SW480 rerep: inconclusive; MCF10A rerep: -9%; IL-1B inflam inh: inconclusive

How did O=C(COc1ccc([N+](=O)[O-])cc1Cl)N1CCc2ccccc21 do in these assays?
ATXN2 expr inh: 48%; ATXN viability: inactive; PINK1 modulator: 4%; SW480 rerep: 25%; MCF10A rerep: -3%; IL-1B inflam inh: -5

How did Clc1nc2ccccc2cc1/C=N/Nc1nc2ccccc2[nH]1 do in these assays?
ATXN2 expr inh: 17%; ATXN viability: inactive; PINK1 modulator: 8%; SW480 rerep: 2%; MCF10A rerep: -13%; IL-1B inflam inh: 23

How did Cc1nc2ncccn2c1-c1csc(Nc2ccc(O)cc2)n1 do in these assays?
ATXN2 expr inh: 11%; ATXN viability: inactive; PINK1 modulator: 14%; SW480 rerep: 8%; MCF10A rerep: 28%; IL-1B inflam inh: -28

Results for Cc1ccccc1C(NC(=O)C1CCN(Cc2ccc(Oc3ccccc3)cc2)CC1)c1ccsc1 (centres undefined) ?
ATXN2 expr inh: 0%; ATXN viability: inactive; PINK1 modulator: 12%; IL-1B inflam inh: inconclusive

Results for Cc1ccc(NC(=O)c2nnn(CC(=O)Nc3ccc(C)c(Cl)c3)c2N)c(C)c1 ?
PINK1 modulator: -6%

Results for COc1ccc2c(c1)[nH]c1c(=O)n(CCC3=CCCCC3)cnc12 ?
ATXN2 expr inh: 7%; ATXN viability: inactive; PINK1 modulator: 4%; SW480 rerep: -8%; MCF10A rerep: -3%; IL-1B inflam inh: -4

Results for COc1ccc(OCCN2CCC(C(=O)NC(c3ccc(Cl)cc3)c3cnccn3)CC2)cc1 (centres undefined) ?
ATXN2 expr inh: -14%; ATXN viability: inactive; PINK1 modulator: 1%; IL-1B inflam inh: -54*

What do the screens show for `Cc1cc(N2CCN(C)CC2)nc2ccc(NC(=O)c3ccc4c(c3)OCO4)cc12`?
ATXN2 expr inh: 91%; ATXN viability: inactive; PINK1 modulator: 4%; SW480 rerep: 27%; MCF10A rerep: inconclusive; IL-1B inflam inh: -54*

How did COC(=O)N1[C@H](C)C=C[C@]1(Cc1ccccc1)C(=O)OC do in these assays?
ATXN2 expr inh: 1%; ATXN viability: inactive; PINK1 modulator: 0%; SW480 rerep: -3%; MCF10A rerep: -5%; IL-1B inflam inh: -3

Results for CCOC(=O)COc1cc(-n2c(=S)[nH]c3cc(OC)c(OC)cc3c2=O)c(Cl)cc1Cl ?
ATXN2 expr inh: -38%; ATXN viability: inactive; PINK1 modulator: -1%; SW480 rerep: -5%; MCF10A rerep: 23µM*; IL-1B inflam inh: 0

How did O=c1[nH]c2ccccc2c(=O)n1CCCl do in these assays?
ATXN2 expr inh: 1%; ATXN viability: inactive

What do the screens show for `COc1ccc(S(=O)(=O)Nc2cccc3cccnc23)cc1`?
PINK1 modulator: 3%

Results for O=C(NN=Cc1c(O)ccc2ccccc12)c1ccc2c(c1)OCO2 ?
ATXN2 expr inh: 3.2µM*; ATXN viability: inactive; PINK1 modulator: inconclusive; SW480 rerep: 21µM*; MCF10A rerep: 12µM*; IL-1B inflam inh: 170

How did COc1ccc(CN(C)CC2CCCN(CCc3ccccc3C)C2)cc1O (centres undefined) do in these assays?
ATXN2 expr inh: -24%; ATXN viability: inactive; PINK1 modulator: 1%; SW480 rerep: 16%; MCF10A rerep: 7%; IL-1B inflam inh: -52*

What do the screens show for `Cc1ccc(C)c(NC(=O)COC(=O)c2cccc3c2C(=O)c2ccccc2C3=O)c1`?
ATXN2 expr inh: -2%; ATXN viability: inactive; PINK1 modulator: 0%; SW480 rerep: 13µM*; MCF10A rerep: 1%; IL-1B inflam inh: 5

Results for COc1ccc(-n2nc(C(=O)N3CCC(C)CC3)c3c4ccccc4n(C)c3c2=O)cc1Cl ?
ATXN2 expr inh: 5%; ATXN viability: inactive; PINK1 modulator: 0%

What do the screens show for `O=C(c1ccc(Cl)c(Cl)c1)N1CCC(=O)N(C(COCc2ccc(Cl)cc2)Cc2ccccc2)CC1` (centres undefined)?
ATXN2 expr inh: inconclusive; ATXN viability: inconclusive; PINK1 modulator: -1%; SW480 rerep: inconclusive; MCF10A rerep: inconclusive; IL-1B inflam inh: -73*

What do the screens show for `CC1CCN(CC(=O)n2c3c(c4ccccc42)CCCC3)CC1`?
ATXN2 expr inh: -7%; ATXN viability: inactive; PINK1 modulator: -4%[38.3 µM]; SW480 rerep: -2%; MCF10A rerep: 3%; IL-1B inflam inh: -14

What do the screens show for `COc1cc(C(=O)N/N=C(\C)c2ccc3c(c2)OCO3)cc(OC)c1OC`?
ATXN2 expr inh: -38%[11.3 µM]; ATXN viability: inconclusive; PINK1 modulator: 7%; SW480 rerep: 2.6µM*; MCF10A rerep: 4.1µM*; IL-1B inflam inh: 83

Results for CCOCCc1nnc(NC(=O)CCS(=O)(=O)c2ccccc2)s1 ?
ATXN2 expr inh: 12%; ATXN viability: inactive; PINK1 modulator: 4%; SW480 rerep: inconclusive; MCF10A rerep: 21µM*; IL-1B inflam inh: -29

What do the screens show for `O=C(Nc1sc2c(c1C(=O)NCc1ccco1)CCCC2)c1cc(=O)c2ccccc2o1`?
PINK1 modulator: -1%

What do the screens show for `NC(CCc1ccccc1)c1csc(NC(=O)Nc2cccc(C(F)(F)F)c2)n1` (centres undefined)?
ATXN2 expr inh: inconclusive; PINK1 modulator: -1%; IL-1B inflam inh: -57*

How did O=C(Nc1ccc(Br)cc1Cl)c1cnn2c1NC(=C1CC1)C=C2C(F)F do in these assays?
PINK1 modulator: 1%

Results for CC1=C(c2ccc(F)cc2)S(=O)(=O)N=C1N1CCC(C(=O)NCCc2cccc(C)c2)CC1 ?
ATXN2 expr inh: 0%; ATXN viability: inactive; PINK1 modulator: 7%
